The structures appear in SMILES notation. The campaign covered roughly 13,000 compounds. About 3,200 (25%) showed an effect of 50% or more. This is one part of the list.

The test deals with P. falciparum stage V gametocytes. More on the design: BacTiter-Glo ATP luminescence viability of purified stage V gametocytes in 384-well plates, per cent inhibition versus DMSO. To be noted: 48 h, 5 µM; inhibitor.
For the compound `COc1cccc(C(O)CNc2ccnc(Nc3ccc(Cl)cc3)n2)c1` (stereo not drawn) [TCMDC-136575], the “% Inhibition” value is given as 5.772%.

`CCCc1cc(C(=O)N[C@@H](Cc2ccccc2)[C@H](O)CNC(C)(C)c2cccc(OC)c2)c(F)c(N2CCCC2=O)c1` [TCMDC-135396]: the “% Inhibition” value is reported as 48.39%.

Take `CN(Cc1ccccc1)C1CCN(CCc2c[nH]c3ccc(F)cc23)CC1` [TCMDC-131970]: the “% Inhibition” value was 10.21%.

Consider `CN(C)CCOc1ccc(N2CCN(CCCCNC(=O)c3ccc(NC(=O)c4ccc(Cl)cc4)cc3)CC2)cc1` [TCMDC-138289], for which the “% Inhibition” value is recorded as 85.59%.

Take `O=C(/C=C/c1ccc(Cl)c(Cl)c1)NCCC1CCC(N2CCC(c3c[nH]c4ccc(O)cc34)CC2)CC1` (stereo not drawn) [TCMDC-139824]: the “% Inhibition” value was -86.05%.

With `CN(Cc1cccc(F)c1)C1CCN(c2cc(NC(=O)c3ccc(F)cc3)ccn2)C1` (stereo not drawn) [TCMDC-135004], the “% Inhibition” value was -24.42%.

For the compound `CC(=O)Nc1ccc(CN2CCc3ccc(NS(=O)(=O)c4cccc(OCc5ccc(Cl)cc5)c4)cc3CC2)s1` [TCMDC-132327], the “% Inhibition” value was 4.938%.

With `COc1ccc(-c2ccc(NC(=O)c3ccc(F)cc3)cc2)cc1CN1CCCN(C)CC1` [TCMDC-132514], the “% Inhibition” value came to 15.06%.

On to `NCc1ccc(-c2ccc3c(N)nccc3c2)cc1` [TCMDC-133718], for which the “% Inhibition” value is 107.3%.

On to `CCOc1cc(CC)ccc1C1CCN(CCCCNC(=O)c2ccc(NC(=O)c3ccc(Cl)cc3)cc2)CC1` [TCMDC-138317], for which the “% Inhibition” value is given as 61.4%.

As for `CC(C)(C(=O)Nc1ccc(N2CCC3(CCCN(CC4CC4)C3)CC2)c(Cl)c1)c1cccc(C(F)(F)F)c1` [TCMDC-134639], the “% Inhibition” value was determined as -12.77%.

As to `CC(C)NCc1ccc(-c2ccc(CN3CCCC(c4ccccc4)C3)cc2)c(C(=O)NCC2CCCCC2)c1` (stereo not drawn) [TCMDC-134699], the “% Inhibition” value is 33.35%.

Regarding `COc1ccc2nccc([C@@H](O)CN3CCC(NS(=O)(=O)c4cc(Br)c(Br)s4)CC3)c2c1` [TCMDC-141306], the “% Inhibition” value came out at 29.28%.

Take `COc1c(C2CCN(CCCCNC(=O)c3ccc(-c4ccc(NC(=O)C(F)(F)F)cc4)cc3)CC2)ccc2c1CCCC2` [TCMDC-134380]: the “% Inhibition” value came out at 96.81%.

As to `O=C(NC1CCN(c2ccnc3ccccc23)C1)c1cccc(C(F)(F)F)c1` (stereo not drawn) [TCMDC-133580], the “% Inhibition” value is given as -5.668%.

`Oc1ccc(OCc2ccccn2)cc1` [TCMDC-125881]: the “% Inhibition” value was 0.9057%.

Turning to `CCCCCCCCCN1CC[C@@H](CCCc2ccnc3ccc(O)cc23)[C@@H](CC)C1` [TCMDC-131442], the “% Inhibition” value amounted to 46.81%.

With `CO/C(=C\C=C/c1cc2cc(Cl)c(Cl)cc2[nH]1)C(=O)NC1CC(C)(C)N(C)C(C)(C)C1` [TCMDC-139106], the “% Inhibition” value is recorded as -40.37%.

In the case of `COc1ccc(CCC(C)N2CC(N)C(c3cn(C)c4cnccc34)C2)cc1` (stereo not drawn) [TCMDC-124826], the “% Inhibition” value was 30.72%.

`COc1ccc(NCc2cccc(-c3cccc(CNCCc4ccccc4)c3)c2)cc1` [TCMDC-140485]: the “% Inhibition” value is on record as -4.016%.

Turning to `COc1ccc(-c2cn3c(C(=O)Nc4ccccc4Cl)c(-c4ccccc4)c4c3n2CCCC4)cc1` [TCMDC-125125], the “% Inhibition” value came out at -39.86%.

Turning to `O=C(NCc1cccc2ccccc12)[C@@H]1CCCN1C(=O)c1ccc(O)c(-c2ccc(Cl)c(Cl)c2)c1` [TCMDC-140876], the “% Inhibition” value was 16.61%.

On to `CCOc1ccc(C2CCN(CCCCNC(=O)c3ccc(NC(=O)c4ccc(Cl)cc4)cc3)CC2)c(Cl)c1` [TCMDC-138365], for which the “% Inhibition” value was determined as 58.19%.

With `CCn1c(Cc2ccccc2)nnc1SCC(=O)N1c2ccccc2Sc2ccccc21` [TCMDC-124373], the “% Inhibition” value is -22.31%.

Take `CCOC(=O)Cn1ccc2c(NCc3ccccc3)nc(C)nc21` [TCMDC-137249]: the “% Inhibition” value is 9.107%.

For `CC(C)CCCC(C)(C)NC[C@@H](O)[C@H](Cc1ccccc1)NC(=O)c1cc(NC(C)C)cc(N2CCCCS2(=O)=O)c1` [TCMDC-135206], the “% Inhibition” value was 89.31%.

In the case of `COc1ccccc1-n1c(SCC(=O)Nc2ccccc2F)nc2cccnc21` [TCMDC-123647], the “% Inhibition” value worked out at 7.521%.

In the case of `CC(C)(C)c1cc2cc(Nc3ccnc4cc(-c5nccs5)ccc34)ccc2[nH]1` [TCMDC-138349], the “% Inhibition” value is on record as 14.13%.

Consider `N#Cc1ccc(NC(=O)c2ccc(C(=O)NCCCCN3CCC(c4ccc5c(c4OCCOC4CCCCO4)CCCC5)CC3)cc2)cc1` (stereo not drawn) [TCMDC-138789], for which the “% Inhibition” value is recorded as 80.58%.

For `Cc1nc(C)c(CC(=O)Nc2ccc(-c3cccc(-c4nc5ccc(C(F)(F)F)cc5[nH]4)c3)cc2)s1` [TCMDC-136996], the “% Inhibition” value is -50.06%.

As for `O=C(Nc1cc(=O)[nH]c2nc(-c3ccccc3)nn12)C1CCCCC1` [TCMDC-125474], the “% Inhibition” value stood at 2.661%.

In the case of `O=C(Cc1c[nH]cn1)Nc1ccc(-c2ccc(-c3nc4ccccc4[nH]3)s2)cc1` [TCMDC-136939], the “% Inhibition” value came out at -25.08%.

For the compound `CCOc1ccc(-c2nonc2NC(=O)c2ccc(Cl)cc2)cc1OCC` [TCMDC-125210], the “% Inhibition” value was 29.52%.

On to `CC(C)c1ncc(-c2ccncc2)c(C2CCC(CNC(=O)c3ccncc3)CC2)n1` (stereo not drawn) [TCMDC-124824], for which the “% Inhibition” value is 1.29%.

As to `Cn1nc(-c2ccccc2F)c2cc(C(=O)Nc3cccnc3)sc21` [TCMDC-123581], the “% Inhibition” value was -8.367%.

Take `CN(C)CCOc1cc(NC(=O)Nc2ccc(-c3ccncc3)c(Cl)c2)ccc1I` [TCMDC-139135]: the “% Inhibition” value was determined as 19.45%.

Turning to `O=C(Nc1ccc2c(c1)CCN2C1CCN(Cc2cc(F)cc(F)c2F)C1)c1ccco1` (stereo not drawn) [TCMDC-135071], the “% Inhibition” value is given as -23.05%.

Regarding `COC(=O)c1cccc(C#CCCOCCCCCCNC[C@H](O)c2cc(Cl)c(N)c(Cl)c2)c1` [TCMDC-138515], the “% Inhibition” value was 25.12%.

Take `CC(CN(C)C)C(=O)Nc1ccc(-c2ccc(-c3nc4ccc(C(F)(F)F)cc4[nH]3)cc2)cc1` (stereo not drawn) [TCMDC-137113]: the “% Inhibition” value is listed as -54.47%.

For the compound `CN(C)CCOc1ccnc2ccc(NC(=O)Cc3ccc(-c4ccncc4)c4ccccc34)cc12` [TCMDC-139162], the “% Inhibition” value is on record as 6.193%.

On to `Cc1ccc(NS(=O)(=O)c2cccs2)cc1-c1cccc(C(=O)Nc2ccc(F)cc2)c1` [TCMDC-133590], for which the “% Inhibition” value is recorded as -57.86%.

On to `COc1ccc(-c2nc3nc4ccccc4cc3[nH]2)c(OCC(O)CNC(C)C)c1` (stereo not drawn) [TCMDC-137443], for which the “% Inhibition” value stood at 26.08%.

For the compound `FC(F)(F)c1ccc2[nH]c(-c3ccc(-c4cccc(CN5CCC(CCN6CCCCC6)CC5)c4)cc3)nc2c1` [TCMDC-133941], the “% Inhibition” value came out at 100.4%.

As to `CCC(C)NC(=O)Nc1ccc(-c2cccc(-c3nc4ccc(C(F)(F)F)cc4[nH]3)c2)cc1` (stereo not drawn) [TCMDC-133240], the “% Inhibition” value is given as 1.328%.

On to `COc1ccc(CCNCc2cc3c(C(C)(C)C)nn(-c4ccc(Cl)cc4)c3[nH]c2=O)cc1OC` [TCMDC-125351], for which the “% Inhibition” value stood at 40.9%.

With `CCCC(=O)Nc1ccc(OCCCN(Cc2ccccc2F)c2ccc(C#N)c(C(F)(F)F)c2)cc1` [TCMDC-135449], the “% Inhibition” value is on record as 24.41%.

As for `O=C(Nc1ccsc1)Nc1cccc(-c2ccc(-c3nc4ccc(C(F)(F)F)cc4[nH]3)cc2)c1` [TCMDC-133210], the “% Inhibition” value is -6.282%.

Turning to `CCOc1ccc(C(C)NC(=O)Nc2ccccc2)cc1OCC` (stereo not drawn) [TCMDC-123556], the “% Inhibition” value is on record as 52.41%.

Turning to `CC(=O)N(C)C1CCN(Cc2ccc(-c3ccc(-c4nc5ccc(F)cc5[nH]4)s3)cc2)C1` (stereo not drawn) [TCMDC-133895], the “% Inhibition” value was -2.042%.

Take `Cc1cc(N)nc2ccc(CNCCc3ccccc3Br)cc12` [TCMDC-138092]: the “% Inhibition” value is 32.49%.

Take `COc1cc(F)c2ncc(F)c(CCN3C[C@H](CNCc4ccc5c(n4)NC(=O)CS5)[C@H](O)C3)c2c1` [TCMDC-136333]: the “% Inhibition” value was determined as 73.35%.

In the case of `Nc1c(Cl)cc(C(O)CNCCCCCCOCCC=C2CCOCC2)cc1Cl` (stereo not drawn) [TCMDC-132097], the “% Inhibition” value was 35.85%.

For the compound `CCN(CCCN1CCCCC1)c1cc(C)nc(Nc2cccc3c2CCCC3)n1` [TCMDC-132431], the “% Inhibition” value was 65.25%.

With `COc1ccc(CNC(=O)Nc2cc3cc(-c4ccc(CN5CCCC5)cc4)ccc3n3c(C)nnc23)cc1` [TCMDC-136720], the “% Inhibition” value turned out to be 98.19%.

For the compound `O=C(Nc1ccc(Cl)cc1)Nc1cccc(-c2cccc(-c3nc4ccccc4[nH]3)c2)c1` [TCMDC-133178], the “% Inhibition” value stood at -4.164%.

As for `N#Cc1ccc(N2CCN(Cc3ccc(-c4ccc(-c5nc6cc(C(F)(F)F)ccc6[nH]5)s4)cc3)CC2)nc1.O=C(O)C(F)(F)F` [TCMDC-133110], the “% Inhibition” value was -11.35%.

Take `N#Cc1ccc2c(c1)CCN(CCC1CCC(NC(=O)Nc3ccnc4ccccc34)CC1)C2` (stereo not drawn) [TCMDC-139289]: the “% Inhibition” value was -21.63%.

Consider `Cc1ccc2nc3c(cc(C(=O)NCc4ccccc4)c(=N)n3CCCn3ccnc3)c(=O)n2c1` [TCMDC-124377], for which the “% Inhibition” value is on record as 6.883%.

Turning to `NC1CCN(Cc2ccc(-c3ccc(-c4nc5cc(F)ccc5[nH]4)cc3)cc2)C1` (stereo not drawn) [TCMDC-133872], the “% Inhibition” value is 102.5%.

Consider `CC(CCCCC(=O)Nc1ccc(C(F)(F)F)cc1)NCC(O)c1cccc(Cl)c1` (stereo not drawn) [TCMDC-131538], for which the “% Inhibition” value is reported as 28.83%.

For `CNCCNCc1cccc(-c2cccc(-c3nc4ccc(C(F)(F)F)cc4[nH]3)c2)c1` [TCMDC-132827], the “% Inhibition” value came out at 52.85%.

On to `CCOC(=O)c1ccc(-c2cnc(N)c(-c3nc4c(C)cccc4[nH]3)c2)cc1` [TCMDC-135560], for which the “% Inhibition” value is recorded as 19.55%.

As for `CCC(C)c1ccc(NC(=O)c2ccc(S(=O)(=O)Nc3ccc(OC)c(N4CCN(CC5CC5)CC4)c3)cc2)cc1` (stereo not drawn) [TCMDC-136299], the “% Inhibition” value was -16.95%.

Consider `CCCN(Cc1ccc(OCC)cc1)Cc1cc(=O)c2cc(Cl)ccc2[nH]1` [TCMDC-124740], for which the “% Inhibition” value came to 40.3%.

`COc1ccc2nc(NC3=NC(c4ccccn4)(c4ccccn4)C(=O)N3C)[nH]c2c1` [TCMDC-139288]: the “% Inhibition” value is on record as 10.34%.

As for `Cc1cc(Nc2ncc(C#N)c(Nc3ccccc3C(N)=O)n2)ccc1N1CCN(C)CC1` [TCMDC-134115], the “% Inhibition” value is 104.7%.

For the compound `Cc1[nH]c(C)c(-c2ccc(OCc3ccc(F)cc3)nc2)c(=O)c1Br` [TCMDC-135657], the “% Inhibition” value was 60.6%.

In the case of `CC(C)Cn1cc(C2CCN(CCN3CCC(CNC(=O)c4ccc(-c5ccc(C(F)(F)F)cc5)cc4)CC3)CC2)c2ccccc21` [TCMDC-138852], the “% Inhibition” value was determined as 92.78%.

Regarding `CC(=O)c1nccc(C)c1N` [TCMDC-139307], the “% Inhibition” value was -14.24%.

For the origin of these results see paper PMC4552634, “A New Set of Chemical Starting Points with Plasmodium falciparum Transmission-Blocking Potential for Antimalarial Drug Discovery” (PLoS ONE, 2015).
